# Records with an inconclusive call do not appear. Calls of active or inactive are those of the source. How the source made its calls: active means hit-call score of the fitted dose curve at least 0.9, where 1 is the maximum; inconclusive means response in the unintended direction; inactive means score below 0.9.
# Experiment: CLD_ACTIN_6hr: CellzDirect (CLD) Gene Expression Assay for Baseline Control (Actin) at 6 hours (AID 2283676)
# Method: CLD_6hr is a cell-based, multiplexed-readout assay that uses hepatocyte, a human liver primary cell, with measurements taken at 6 hours after chemical dosing in a 96-well plate.CLD_ACTIN_6hr is one of 16 assay component(s) measured or calculated from the CLD_6hr assay. It is designed to make measurements of mRNA induction, a form of inducible reporter, as detected with chemiluminescence signals by Quantitative Nuclease Protection Assay (qNPA) technology.Data from the assay component CLD_ACTIN_6hr was analyzed at the endpoint, CLD_ACTIN_6hr, in the positive analysis fitting direction relative to DMSO as the negative control and baseline of activity. Using a type of inducible reporter, gain-of-signal activity can be used to understand changes in the reporter gene as they relate to the gene ACTA1. Furthermore, this assay endpoint can be referred to as a secondary readout, because this assay has produced multiple assay endpoints where this one serves a background control function. To generalize the intended target to other relatable targets, this assay endpoint is annotated to the background measurement intended target family, where subfamily is baseline control.
# Human hepatocyte cultures were treated daily for two consecutive days with fresh dosing solutions containing appropriate concentrations of the 320 ToxCast chemicals (chemical identities were blinded to CellzDirect and other ToxCast collaborators), vehicle control (0.2% DMSO), and positive control inducers as summarized in Table 1. Due to the large number of treatment groups and chemicals examined, the ToxCast chemicals were divided into two groups (spanning two independent cultures of hepatocytes from separate donor preparations (Hu778: ToxCast plates 1 and 2; Hu776: ToxCast plates 3 and 4). Each preparation of human hepatocyte cultures was treated with respective vehicle control, medium only control, set of six positive controls/reference chemicals for the five hepatic receptor pathways, and a subset of eight of the ToxCast chemicals (indoxacarb, pyrithiobac-sodium, norflurazon, cyhalofop-butyl, methomyl, thiram, acetochlor, and propiconazole). These replicate data, coupled with internal replicates designed within the blinded ToxCast chemical library, provided additional data to evaluate interindividual differences between hepatocyte preparations and their potential impact on chemical profiles.Cell morphology and integrity were evaluated using phase-contrast microscopy as an indicator of hepatocyte cell health (Tyson & Green, 1987). Cultures for each treatment group (i.e., media, vehicle [0.2% DMSO], positive control inducers [multiple concentrations], and the ToxCast chemicals [multiple concentrations]) were observed and cell morphology was assessed relative to vehicle control cultures at each harvest time point (0, 6, 24, or 48 h). […] Images were evaluated at the conclusion of the study to assess changes in cell integrity and account for the effects of chemical exposure on uncharacteristic changes in concentration-dependent gene expression profiles. The results from these determinations of apparent cytotoxicity were annotated (yes/no) alongside the corresponding qNPA data for reference.At the conclusion of each treatment period, hepatocyte cultures (96-well) were washed with 1 volume of HBSS, lysed by addition of 25 ul ArrayPlate lysis buffer (HTG, Tucson, AZ), and 70 ul/well of Denaturation Oil, denatured by incubation at 95C for 10 min, and frozen at approximately -70C until analysis by nuclease protection assay (qNPA) (Roberts et al., 2007). For qNPA analysis, cell lysates were thawed at 50C for approximately 30 min, qNPA probes were added, and samples were incubated at 95C for 10 min to begin the detection process by denaturing the target RNA, dissociating the duplexes and secondary structure hybridization. At the conclusion of the hybridization period, S1 nuclease reagent was added to each sample to digest all nonprotected nucleotides at 50C for 60-90 min. […]
row,Structure (SMILES),outcome
1,CC(C)=CC1C(C(=O)OCN2C(=O)C3=C(CCCC3)C2=O)C1(C)C (stereo not given),inactive
2,COc1cc(OC)nc(Sc2cccc(Cl)c2C(=O)O)n1,inactive
3,CCOP(=O)(OCC)Oc1cc(C)nc(C(C)C)n1,inactive
4,CSC1=N[C@@](C)(c2ccccc2)C(=O)N1Nc1ccccc1,inactive
5,CCc1cccc(C)c1N(C(=O)CCl)C(C)COC (stereo not given),inactive
6,CNC(=O)ON=C(C)SC,inactive
7,CC(C)[C@H](C(=O)O[C@H](C#N)c1cccc(Oc2ccccc2)c1)c1ccc(Cl)cc1,inactive
8,CCOP(=S)(OCC)Oc1cc(C)nc(C(C)C)n1,inactive
9,Cc1cc(C2CC2)nc(Nc2ccccc2)n1,inactive
10,N#CSCSC#N,inactive
11,CC1=NNC(=O)N(/N=C/c2cccnc2)C1,inactive
12,C#CC(C)(C)NC(=O)c1cc(Cl)cc(Cl)c1,inactive
13,CCc1cnc(C2=NC(C)(C(C)C)C(=O)N2)c(C(=O)O)c1 (stereo not given),inactive
14,CSc1nnc(C(C)(C)C)c(=O)n1N,inactive
15,S=C1NCCN1,inactive
16,CN(C)NC(=O)CCC(=O)O,inactive
17,CN1COCN(Cc2cnc(Cl)s2)C1=N[N+](=O)[O-],inactive
18,CC(Oc1cccc(Cl)c1)C(=O)O (stereo not given),inactive
19,CC[C@H](C)[C@H]1O[C@]2(C=C[C@@H]1C)C[C@@H]1C[C@@H](C/C=C(\C)[C@@H](O[C@H]3C[C@H](OC)[C@@H](O[C@H]4C[C@H](OC)[C@@H](NC)[C@H](C)O4)[C@H](C)O3)[C@@H](C)/C=C/C=C3\CO[C@@H]4[C@H](O)C(C)=C[C@@H](C(=O)O1)[C@]34O)O2,inactive
20,C[Si](Cn1cncn1)(c1ccc(F)cc1)c1ccc(F)cc1,inactive

row,Structure (SMILES),outcome
1,C#CCC1=C(C)C(OC(=O)C2C(C=C(C)C)C2(C)C)CC1=O (stereo not given),inactive
2,CCOP(=O)(SC(C)CC)N1CCSC1=O (stereo not given),inactive
3,CN(C)C(=O)Nc1cccc(C(F)(F)F)c1,inactive
4,Nc1c(Cl)cc([N+](=O)[O-])cc1Cl,inactive
5,CNc1cnn(-c2cccc(C(F)(F)F)c2)c(=O)c1Cl,inactive
6,CCCOCC(=Nc1ccc(Cl)cc1C(F)(F)F)n1ccnc1,inactive
7,CC(C)N(C(=O)SCC(Cl)=C(Cl)Cl)C(C)C,inactive
8,CCCCOC(=O)[C@@H](C)Oc1ccc(Oc2ccc(C#N)cc2F)cc1,inactive
9,CCC(=NOC/C=C/Cl)C1=C(O)CC(C2CCOCC2)CC1=O (stereo not given),inactive
10,COP(=O)(NC(C)=O)SC (stereo not given),inactive
11,C=C(C)[C@H]1Cc2c(ccc3c2O[C@@H]2COc4cc(OC)c(OC)cc4[C@@H]2C3=O)O1,inactive
12,O=C(O)c1cc(Oc2ccc(C(F)(F)F)cc2Cl)ccc1[N+](=O)[O-],inactive
13,CCOP(=S)(Oc1cnc(C(C)(C)C)nc1)OC(C)C (stereo not given),inactive
14,C[N+]1(C)CCCCC1,inactive
15,CCOP(=S)(OCC)OC(Cl)C(Cl)(Cl)Cl (stereo not given),inactive
16,CCCCN(CC)c1c([N+](=O)[O-])cc(C(F)(F)F)cc1[N+](=O)[O-],inactive
17,COc1ccc(C(=CC(=O)N2CCOCC2)c2ccc(Cl)cc2)cc1OC,inactive
18,CCOC(=O)CC(SP(=O)(OC)OC)C(=O)OCC (stereo not given),inactive
19,CN(C)[C@@H]1C(=O)C(C(N)=O)=C(O)[C@@]2(O)C(=O)C3=C(O)c4c(O)cccc4[C@@](C)(O)[C@H]3[C@H](O)[C@@H]12,inactive
20,Cc1nn(-c2cc(NS(C)(=O)=O)c(Cl)cc2Cl)c(=O)n1C(F)F,inactive

# Reference: PubChem BioAssay (EPA / NIEHS)
